Screening results deposited in PubChem by National Center for Advancing Translational Sciences (NCATS).
The list is not random: actives were taken first. Their share in the collection is about 4.7%.
D1 antag: blocks dopamine activation of the human D1 receptor; P21728; HEK293 TREx D1 cells, calcium flux, dopamine EC80; active compounds read low; activity change, negative = inhibition, % at 10 µM; hit rate 3.2% among 360,000; in the data active = activity change below about -30%; note: % is set by controls: 0 for no effect and ±100 for the full control effect
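Tetracycline-induced HEK293 T-REx cells with force-coupled D1 receptor were loaded with a no-wash calcium dye. Compound was added after a 10 s baseline and read kinetically for 180 s; EC80 dopamine was then added and calcium flux followed another 180 s.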
D1 potentiator: human D1 dopamine receptor positive modulation; P21728; HEK293 TREx D1 cells, calcium flux, dopamine EC20 potentiation; potentiation, % at 10 µM; hit rate 0.036% among 360,000; AID 504651; in the data active = potentiation above about 30%; note: 0% is about no effect
TRHR PAM: allosterically enhances the human TRH receptor; P34981; TRHR cells, fluo-8 calcium fluorescence, EC20 TRH enhancement; enhancement, % at 2 µM; hit rate 0.66% among 360,000; AID 493056; in the data active = enhancement above about 30%; note: 0% is about no effect
Target sequence (P34981 whole entry, looked up): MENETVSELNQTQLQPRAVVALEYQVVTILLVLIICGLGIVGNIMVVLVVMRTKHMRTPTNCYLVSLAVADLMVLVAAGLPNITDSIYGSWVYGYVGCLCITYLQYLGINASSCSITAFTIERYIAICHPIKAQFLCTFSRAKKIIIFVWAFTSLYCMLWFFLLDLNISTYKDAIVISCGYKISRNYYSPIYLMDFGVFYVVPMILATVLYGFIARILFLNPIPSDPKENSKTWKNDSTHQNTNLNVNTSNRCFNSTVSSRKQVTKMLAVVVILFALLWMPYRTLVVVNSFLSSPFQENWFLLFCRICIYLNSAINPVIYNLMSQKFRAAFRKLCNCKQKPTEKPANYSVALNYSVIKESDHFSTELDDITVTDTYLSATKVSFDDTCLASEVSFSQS
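Enhancer read-out: after compound pinning and an initial kinetic agonist-mode read, an EC20 of TRH (10 nM final) was injected and fluo-8 calcium signal (Ex 480/Em 530) followed at 1 s/cycle for 100 cycles in TRHR-expressing cells.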
D1 ag: agonists of human D1 dopamine receptor. hit rate 1% among 360,000. activation, % at 2 µM. AID 504660. HEK293 T-REx D1 cells, calcium flux, agonist mode; note: 0% is about no effect
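Tetracycline-induced HEK293 TREx D1 cells, force-coupled to calcium signalling, were dye-loaded with a no-wash calcium kit. Compound was pin-added after a 10 s baseline. Fluorescence was read kinetically at 1 cycle/s for 180 s, with calcium rises flagged as agonism.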
TRHR ag: activates the human TRH receptor; hit rate 0.18% among 360,000; AID 493084; TRHR cells, calcium flux fluo-8, FDSS agonist mode; P34981; activation, % at 2 µM; note: 0% is about no effect
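TRHR-expressing cells, plated overnight in medium with 10% serum, were loaded with fluo-8 calcium dye at room temperature. After a 10 s baseline, library compound was pin-added and calcium release was recorded kinetically (ex 480/em 530) as agonist response.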
The depositor's hits bear a star; x = not tested or not shown; ! = a repeat was not active. Cut-off read from the data, not from the text of the source, unless noted: active = activation above about 30%; inactive = the rest.

SMILES	D1 antag	D1 potentiator	TRHR PAM	D1 ag	TRHR ag
Cc1cc(Br)ccc1NC(=O)CN1C(=O)C2C3CC(c4ccccc4)C(C3)C2C1=O (centres undefined)	-39*	-8	-5	1	2
CN1C(=O)c2[nH]nc(-c3ccc(F)cc3)c2C1c1cccc(O)c1 (centres undefined)	16	3	2	0	-1
COc1ccc(OC)c(C2NC(=O)NC(C)=C2C(=O)Nc2cc(C)cc(C)c2)c1 (centres undefined)	-8	2	-3	2	0
COc1cc(C(=O)OCC(=O)N2CCCC2)cc(OC)c1OC	-42*	-4	-3	3	7
N#C/C(=C\c1ccc(O)cc1)C(=O)NCc1ccccc1	-19	0	-8	15	0
O=C(NCCc1ccccc1)c1cc(Sc2cccc(Cl)c2)nc2ccccc12	-43*	-1	-5	12	2
COC(=O)C1CCN(C(c2cc(OC)c(OC)c(OC)c2)c2sc3nc(C)nn3c2O)CC1 (centres undefined)	3	-10	31*	0	0
Nc1nc(CN2CCN(c3ccccc3)CC2)nc(Nc2ccc(Cl)cc2)n1	-40*	-6	0	1	-1
Cc1ccc(SC(=O)c2c([N+](=O)[O-])c(C)nn2C)cc1	-14	-3	9	2	-1
CSc1ncccc1C(=O)Nc1ccc(S(=O)(=O)NC2=NCCCCC2)cc1	-54*	-4	-10	3	0
Cc1ccc(-c2nc(CS(=O)(=O)CC(=O)NCc3ccc(Cl)cc3)c(C)o2)cc1	3	-4	7	0	0
COc1cc(OC)c(NC(=O)N2CCCn3nc(C)cc32)cc1Cl	6	-2	14	3	0
CC(C)Cc1ccc(C(C)C(=O)Nc2cccnc2)cc1 (centres undefined)	-51*	-5	-7	75*	10
CC(Oc1cccc(Cl)c1)C(=O)Nc1ccccc1N1CCCC1 (centres undefined)	19	1	-5	4	0
CCN1C(=O)[C@H]2[C@@H](c3ccc(-c4ccc(Cl)c(Cl)c4)c(OC)c3)N[C@@](Cc3ccccc3)(C(=O)OC)[C@H]2C1=O	14	1	-3	4	1
COc1ccc(-n2c(-c3ccco3)nc3c(cnn3-c3ccccc3C)c2=O)cc1	-30*!	-9	1	2	0
Cc1cccn2c(=O)cc(CSc3nnc(NC(=O)c4ccc(F)cc4)s3)nc12	-3	0	-3	0	0
O=C(CSc1ncc(-c2ccccc2)nn1)NCc1ccco1	8	-1	8	1	0
O=C(Cc1ccc(F)cc1)N1CCC(c2nc3c(nnn3Cc3ccc(Cl)cc3)c(=O)[nH]2)CC1	8	-2	-7	0	0
O=C(CCCOc1ccc(Cl)cc1Cl)NNC(=O)c1ccc(NC(=O)c2ccccc2)cc1	7	2	1	11	-1
NC(=O)c1oc2ccccc2c1NC(=O)CN1CCCCC1	-12	-8	-8	-1	0
N#CC1=C2SCN(C3CCCCC3)CN2C(=O)CC1c1ccc(Cl)cc1 (centres undefined)	-60*	-1	0	0	0
CCCN(CCC)C(=O)Cn1c(=O)n(-c2cccc(OC)c2)c(=O)c2c(C)c(C(=O)N(C)C)sc21	9	-2	0	3	0
C/C(O)=c1/ccc2cccc3nc(C)nc1c23	-1	4	-1	47*	11
Cc1ccccc1NC(=S)NC1CC2CCC(C1)N2Cc1ccco1 (centres undefined)	-30	5	-5	1	0
SMILES	D1 antag	D1 potentiator	TRHR PAM	D1 ag	TRHR ag
CCNC(=O)CSc1nc(-c2ccc(F)cc2)cs1	-31*	-7	-2	0	0
c1ccc2[nH]c3cc4ncnc4cc3nc2c1	-1	3	10	33*	14
Nc1nc(COc2ccc(Cl)cc2)cs1	-5	3	38*	1	0
COC(=O)C1=NN(C(=O)c2ccc(Br)cc2)C(O)(C(C)(C)C)C1 (centres undefined)	-5	1	-8	32*	9
COc1ccc(-n2c3c(c(=O)[nH]c2=O)C(NC(=O)c2ccccc2Cl)(C(F)(F)F)C(=O)N3)cc1 (centres undefined)	6	-3	-1	1	0
O=C(NCCN1CCOCC1)c1cccc(S(=O)(=O)Nc2cc(Cl)ccc2Cl)c1	-24	-3	2	4	0
O=C(CN1C(=O)CSc2ccc(S(=O)(=O)N3CCCC3)cc21)NCc1ccc(Cl)cc1	-15	3	2	1	0
CN(CCC1CCOCC1)C(=O)CC1C(=O)NCCN1Cc1c(F)cccc1Cl (centres undefined)	-52*	-3	-1	11	1
COc1cc(NC(=O)C2CCN(S(=O)(=O)Cc3ccccc3)CC2)c(OC)cc1Cl	-4	-2	-2	-3	0
Cc1c(C(=O)NCc2cccc(Cl)c2)sc2nc3n(c(=O)c12)CCCC3	-16	-1	14	32*	14
O=C(CSc1ccc(-c2ccc(Cl)cc2)nn1)N1CCCc2ccccc21	-34*	-6	-6	6	2
Cc1nc2ccn(Cc3ccco3)c(=O)c2cc1C(=O)Nc1ccc(F)cc1	1	-8	2	0	0
COc1cccc(CNC(=O)c2cnc(N3CCCCC3)c3ccccc23)c1	-8	-4	1	0	0
CCN(CC)CCCNC(=O)Cn1cnc2ccc(S(=O)(=O)N3CCC(C)CC3)cc2c1=O	-39*	-5	-6	2	0
CCOc1cc(/C=C/C(=O)c2ccc(OC)c(CN3CCOCC3)c2)cc(Br)c1O	-1	-5	-7	41*	40*
O=C(CN1C(=O)c2cccc3cccc1c23)N1CCN(Cc2ccc3c(c2)OCO3)CC1	-9	15	14	-1	-1
O=C(NCc1ccc(Cl)s1)C1CCC(=O)N(CCc2cccc(F)c2)C1 (centres undefined)	9	0	3	2	-1
Clc1ccc(OCc2nc(-c3ccc(Br)o3)no2)cc1	-40*	-2	6	2	0
Cc1ccc(S(=O)(=O)Nc2cccc3c2CCCC3)cc1	-32*	-2	15	6	-1
O=C(NC1CCSc2ccccc21)c1cccc(S(=O)(=O)N2CCOCC2)c1 (centres undefined)	-12	-5	-11	4	-1
CCN(C(=O)Cn1cc(S(=O)(=O)Cc2ccccc2Cl)c2ccccc21)c1ccccc1	11	-1	-9	4	1
O=C(NCc1ccccc1)c1cc2ccc3cccnc3c2[nH]1	3	2	31*	1	1
COc1ccc(Br)cc1C1CC(=O)N2CN(Cc3ccccc3)CSC2=C1C#N (centres undefined)	-31*	-1	0	2	1
Cc1cnc(NC(=O)c2c(-c3ccccc3)noc2C)s1	-34*	-6	-1	-1	0
CC(NC(=O)CSc1nnc(-c2cc3cc(Cl)ccc3o2)n1C)c1ccccc1 (centres undefined)	-1	-7	32*	-3	0
Cc1cccc(-n2ncc3c(NC4CCCC4)ncnc32)c1	-34*	-1	-1	-4	-1
